Measured values from PubChem BioAssay AID463173 (ICCB-Longwood Screening Facility, Harvard Medical School, 2010).
In all, about 52,000 compounds went through this assay and about 4,300 (8.3%) were called active. This is one part of a sample in which actives are shown more often than they occur. A number with no mark means an inactive call. Rule as the data show it: active = survival mostly below about 52% (no sharp cut-off); inactive = mostly above about 56%.

system: DeltatarO mutant; test: S. aureus survival, RN4220 and DeltatarO strains – OD600, teichoic acid synthesis inhibitors, primary screen (AID 463173); details: S. aureus RN4220 wild type/DeltatarO growth, OD600, 18 h, stronger effect = lower value, screened at 18.75 µg/mL (by protocol)

Row | Compound | survival
1 | NC(CC(=O)OC1CCCCC1)C(=O)OC1CCCCC1 (stereo unspecified) | 89%
2 | COc1cccc(-n2cc(C(=O)NCc3ccccc3OC)c3ccccc3c2=O)c1 | 72%
3 | Cc1ccc(NC(=O)CCSc2nc(-c3ccco3)cc(C(F)(F)F)n2)cc1F | 48%
4 | O=C(Cn1c(=O)n(-c2ccccc2)c(=O)c2c3c(sc21)CCCC3)Nc1ccc(F)cc1 | 98%
5 | CCCS(=O)(=O)c1ncc(Cl)c(C(=O)N(Cc2ccccc2)Cc2ccco2)n1 | 40% (active)
6 | COc1cccc(NC(=O)CC2NCCNC2=O)c1 (stereo unspecified) | 84%
7 | COc1ccc(C2=C(N3CCN(c4cc(C)ccc4C)CC3)c3ccccc3C2=O)cc1 | 28% (active)
8 | O=C(Cn1nnc(-c2ccc(Cl)cc2)n1)NCc1ccc(F)cc1 | 78%
9 | O=C(NCCCN1CCCCC1)c1ccc2c(c1)sc1nc(-c3ccc(F)cc3)cn12 | 53% (active)
10 | O=C1C2=C(Nc3ccccc3SC2c2ccc(Cl)c(Cl)c2)c2ccccc21 (stereo unspecified) | 22% (active)
11 | Cc1ccc(NC(=O)CSc2nc(C)cc(C)c2C(=O)Nc2cccc(C)c2)cc1 | 49%
12 | CC1Cc2cc(C(=O)NC3CCCCC3)ccc2O1 (stereo unspecified) | 71%
13 | COc1cccc(C(c2c(O)cc(C)n(Cc3ccco3)c2=O)N2CCC(C)CC2)c1 (stereo unspecified) | 74%
14 | Cc1cccc(CCNC(=O)CCc2c(C)nc3c(c(C)nn3-c3ccccc3)c2C)c1 | 48% (active)
15 | Cc1ccc(Cl)cc1NC(=O)c1ccc2nc(CCc3ccccc3)oc2c1 | 69%
16 | COc1ccccc1-c1cc2nc(C)c(CCC(=O)NCCc3ccc(SC)cc3)c(C)n2n1 | 81%
17 | Cc1ccc(-c2csc(-c3nc(-c4ccc(Br)s4)cs3)n2)cc1 | 82%
18 | Cc1ccc(C)c(CN2C(=O)c3ccccc3S(=O)(=O)c3ccc(C(=O)Nc4ccccc4C(F)(F)F)cc32)c1 | 84%
19 | Cc1nnc(SCc2ccccc2)c2cc3sccc3n12 | 53%
20 | Clc1ccc(CCNc2nc3ccccc3c3nc(-c4ccccc4)nn23)cc1 | 29% (active)
21 | CCOc1ccc(C2=NC(c3cccs3)=Nc3ccc(CC)cc3N2)cc1OCC | 77%

Row | Compound | survival
22 | COc1ccc(OCCn2c(C)nc3cc(C)c(C)cc32)cc1 | 57%
23 | Cc1cccc(CCNCc2cc3cc4c(cc3[nH]c2=O)OCO4)c1 | 85%
24 | Cc1ccc(S(=O)(=O)C2(C(=O)Nc3ccc(C)c(Cl)c3)CC2)cc1 | 21%
25 | Cc1ccc(-n2ncc(C(=O)NCCN3CCc4ccccc4C3)c2C2CCNCC2)cc1C | 95%
26 | CCOC(=O)c1ccc(NC2=CC(c3ccc(O)c(OCC)c3)N(c3ccc(C(=O)OCC)cc3)C2=O)cc1 (stereo unspecified) | 59%
27 | CCc1ccc(CNC(=O)Cn2c(-c3cccs3)cc3cc(F)ccc32)cc1 | 119%
28 | CCOc1ccc(-n2c(=O)c3c(C)c(C)sc3n(Cc3ccc(C(C)(C)C)cc3)c2=O)cc1 | 52% (active)
29 | CCOC(=O)c1cccc(NC(=O)CCC(=O)N2CC(C)Oc3ccc(C)cc32)c1 (stereo unspecified) | 51%
30 | COc1ccc(CCC(=O)NC2CC(=O)N(c3cccc(F)c3)C2)cc1 (stereo unspecified) | 113%
31 | O=C(c1cccn1-c1nnc(N2CCCCC2)s1)N1CCN(c2ccc(Cl)cc2)CC1 | 69%
32 | COc1ccccc1-c1nc(SCC(=O)Nc2ccc(C)c(C)c2)n[nH]1 | 43% (active)
33 | CCc1ccc2occ(CC(=O)Nc3sc4c(c3C(=O)OC)CCC4)c2c1 | 70%
34 | COc1ccc(CC(=O)NCc2ccc3c(c2)CCN3C(=O)c2ccc(C)cc2)cc1OC | 99%
35 | CCOc1ccccc1NC(=O)Nc1ccc2nc(N3CCN(C)CC3)cc(C)c2c1 | 75%
36 | O=C(Nc1ccc2nc(-c3ccccc3)[nH]c2c1)c1ccco1 | 1% (active)
37 | CCCN(Cc1cc2cc(C)ccc2[nH]c1=O)C(=O)c1cccc(Cl)c1 | 73%
38 | O=C(Nc1nc2n(n1)C(c1ccc(Cl)cc1)C=C(c1ccccc1)N2)c1ccco1 (stereo unspecified) | 35% (active)
39 | COc1ccc(N(C(=O)c2ccc(OC)c(OC)c2)S(=O)(=O)c2ccc(Cl)cc2)cc1 | 80%
40 | Cc1c(C(=O)N(Cc2ccc(N(C)C)cc2)CC2CCCO2)oc2ccc(Br)cc12 (stereo unspecified) | 58%
41 | CCc1nn(Cc2ccc(Cl)cc2)c(=O)c2cc3cc(C)ccc3n12 | 94%
42 | COc1ccc(NC(=O)CCCSc2nc(-c3ccco3)cc(C(F)(F)F)n2)cc1 | 55%

Row | Compound | survival
43 | CCc1ccc(-n2c(CCC(=O)O)ccc2-c2cccs2)cc1 | 52%
44 | CC1CCCCN1C(=O)c1cc(-c2ccc(Br)cc2)on1 (stereo unspecified) | 66%
45 | Cc1nc2sc(C)c(C)n2c(=O)c1S(=O)(=O)N1CCN(c2ccccc2F)CC1 | 68%
46 | CCOC(=O)c1ccc(N2C(=O)c3[nH]nc(-c4ccc(C)cc4)c3C2c2cccc(F)c2)cc1 (stereo unspecified) | 117%
47 | COCCNC(=O)N1c2ccccc2Sc2ccccc21 | 83%
48 | Cc1ccc2oc(C(=O)Nc3cccc(Cl)c3)cc(=O)c2c1 | 92%
49 | Cc1ccc(-n2c(=O)c3c(c4cc(C)ccc4n3C)n(CC(=O)N3CCCC3)c2=O)cc1 | 71%
50 | COc1ccc(-c2nc(CSCC(=O)N3CCN(c4ccccc4)CC3)c(C)o2)cc1 | 60%
51 | Cc1ccc(/C=C/c2onc(C)c2S(=O)(=O)N2CCC(C(=O)N3CCC(N(C)C(C)C)CC3)CC2)cc1 | 67%
52 | Cc1ccccc1NS(=O)(=O)c1nnc(NC(=O)c2ccccc2C)s1 | 76%
53 | Cc1ccc(-c2nnc(SCC(=O)NCc3ccccc3)o2)cc1 | 142%
54 | CCCCN(C)C(=O)Cn1ncc2c([nH]c3ccc(C)cc32)c1=O | 70%
55 | COC(=O)c1ccc(NC(=O)CC2C(=O)N(c3ccc(Cl)cc3)C(=O)N2Cc2ccco2)cc1 (stereo unspecified) | 37% (active)
56 | CCOC(=O)c1cc2c(=O)n3ccccc3nc2n(CC2CCCO2)c1=NC(=O)c1ccc(OCC)cc1 (stereo unspecified) | 51%
57 | COc1ccccc1CNC(=O)CCCCn1c(=O)c2ccccc2n(Cc2ccccc2F)c1=O | 93%
58 | COC(=O)c1ccc(NC(=O)CSc2nc(C)cc(C)c2C(=O)Nc2ccccc2)cc1 | 44%
59 | Cc1ccc2c(=O)cc(C(=O)Nc3cccc(Cl)c3C)oc2c1C | 54%
60 | Cc1nc(-c2ccccc2)sc1-c1ccc(SCC(=O)NCc2ccccc2)nn1 | 58%
61 | CCCOC(=O)c1c(C)oc2c1cc(NS(=O)(=O)c1ccc(OCC)cc1)c1ccccc12 | 56% (active)
